SARS PLP yeast: qHTS of Yeast-based Assay for SARS-CoV PLP. S. cerevisiae expressing SARS-CoV PLpro, growth rescue. Potency, µM (top dose mostly 32.9 µM), hits mostly activators. actives 0.19% (n = 330,000). AID 485353, 2010; calls by dose curve; further: nearly all actives have a fitted effect of over 55% in size
AMA1 RON2 block: qHTS for Inhibitors of AMA1-RON; Towards Development of Antimalarial Drug Lead: Primary Screen. AlphaScreen AMA1-biotinylated RON2 peptide binding. Potency, µM (doses to about 58.2 µM), actives largely listed as inhibitors. actives 0.2% (n = 360,000); further: nearly all actives have a fitted effect of over 45% in size
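AMA1 (3D7) with his tag at 25 nM final met compounds first, then biotinylated RON2 peptide at 25 nM; detection used donor plus acceptor beads, 10 µg/mL apiece, read by AlphaScreen after 30 min at room temperature.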
Shiga toxin inh: A qHTS for Small Molecule Inhibitors of Shiga Toxin; actives 9.2% (n = 290,000); Vero cells, Shiga toxin protein synthesis inhibition reporter; inhibition, % at 38.7 µM; in the data active means inhibition mostly above about 28%, no sharp cut-off; inactive means mostly below about 43%
Pf growth 96h: Primary qHTS for delayed death inhibitors of the malarial parasite plastid, 96 hour incubation; P. falciparum luciferase reporter growth, 96 h; Potency, µM (doses to about 28.7 µM), actives largely listed as inhibitors; actives 6.9% (n = 320,000)
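Erythrocytes infected with luciferase-expressing P. falciparum were dispensed at 2% hematocrit and 0.05% parasitemia (final), then incubated with compounds 96 hours at 37 C in 5% CO2. Luminescence after detection reagent addition reported growth.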
Pf growth 48h: Primary qHTS for delayed death inhibitors of the malarial parasite plastid, 48 hour incubation; Potency, µM (top dose mostly 28.7 µM), actives largely listed as inhibitors; P. falciparum luciferase growth in erythrocytes, 48 h; actives 5.9% (n = 310,000)
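Cell-based growth assay: transgenic P. falciparum expressing firefly luciferase, cultured in red cells within RPMI 1640 containing 0.5% w/v Albumax, 24 mM bicarbonate and gentamycin. A drop in luciferase activity indicates inhibition.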
CHX counter: Cycloheximide Counterscreen for Small Molecule Inhibitors of Shiga Toxin; actives 12% (n = 300,000); max response, %; AID 2314, 2010; cell reporter, cycloheximide protein synthesis inhibition counterscreen; in the data active means max response mostly above about 13%, no sharp cut-off; inactive means mostly below about 14%; further: read at 38.3 µM for the half of the compounds with a filed dose
Of the large screens only hits and unclear results are named; the others gave an inactive call. Only some compounds are listed: those with a hit (about 19% of all), similar ones and a draw of the others. Unless noted, the call rests on the fitted dose curve; in most records, active means well fitted curve in the direction sought with a large enough effect; inconclusive means small, poorly fitted or top-dose-only effect, or another doubt; inactive means no such curve, though single readings can be large; an effect the other way counts as inactive or inconclusive.

O=C(CCC(=O)Nc1ccccc1)N/N=C/c1ccncc1	Pf growth 48h inconclusive, CHX counter 23
Cc1cc(OC(C)C(=O)NCC2CCC(C(=O)O)CC2)c2c(C)c(Cc3ccccc3)c(=O)oc2c1 (centres undefined)	Pf growth 96h 10.4µM, Pf growth 48h inconclusive
COc1ccc(NC(=S)N/N=C/c2ccc(F)cc2)cc1OC	Shiga toxin inh 46, Pf growth 48h inconclusive, CHX counter 30
O=C(CCN1C(=O)c2ccccc2C1=O)NC1=NCCS1	none
Nc1c2c(nc3sc4c(c13)CCCCC4)CCCCC2	Shiga toxin inh 58.6, CHX counter 51.2
O=C(Cn1ccc(NC(=O)OCc2ccccc2)nc1=O)NCCc1c[nH]c2ccccc12	Pf growth 96h inconclusive, Pf growth 48h inconclusive (no result: Shiga toxin inh, CHX counter)
CCc1cc(C(=O)N2CCN(C(=O)c3ccccc3)CC2)sc1C	Pf growth 96h inconclusive, Pf growth 48h inconclusive (no result: Shiga toxin inh, CHX counter)
O=C(NCc1ccccn1)c1ccc(CNS(=O)(=O)c2ccc(F)cc2)cc1	none
CCOC(=O)c1ccccc1NC(=O)CSc1nc2[nH]ncc2c(=O)[nH]1	none (no result: SARS PLP yeast, Shiga toxin inh, CHX counter)
NC(=O)[C@@H]1CCCN1C(=O)c1cc(COc2ccc3c(c2)CCCC3)on1	Shiga toxin inh 34, Pf growth 96h inconclusive, CHX counter 36
O=C(Nc1ccccc1F)c1c[nH]c(=O)[nH]c1=O	none
O=C(CSc1nc2ccccc2s1)NNC(=O)Nc1ccc(Cl)c(Cl)c1	none
COc1ccc(CNC(=O)c2cc(SC)ccc2Cl)cc1OC	none
COc1ccc(S(=O)(=O)Nc2ccc3c(c2)C(=O)N([C@H](C)CO)C[C@H](C)[C@@H](CN(C)C(=O)Nc2ccc(C(F)(F)F)cc2)OCCCC[C@H](C)O3)cc1	none (no result: SARS PLP yeast, Shiga toxin inh, Pf growth 96h, Pf growth 48h, CHX counter)
O=C1c2ccccc2CN1Cc1ccccc1	none
CSc1ccccc1N=Cc1nc(-c2ccccc2)oc1O	Shiga toxin inh 94, CHX counter 37
CN(C)CCOC(=O)C1(c2ccccc2)CCCC1	none (no result: Pf growth 48h)
O=CN1Cc2[nH]c3ccccc3c2N(c2ccc(Cl)cc2)C1=O	Pf growth 96h 9.3µM (no result: Pf growth 48h)
CC(C)CC(C(=O)N1CCc2ccccc2C1)N1C(=O)c2ccccc2C1=O (centres undefined)	Pf growth 96h inconclusive (no result: Pf growth 48h)
O=c1c(-c2ccc(F)cc2)coc2cc(O)ccc12	Shiga toxin inh 114, CHX counter 32
CN(C)c1ccc(C(c2nnnn2C(C)(C)C)N2CCN(C(=O)c3ccco3)CC2)cc1 (centres undefined)	none
NC(=S)N/N=C/c1ccc2cccc(OCc3ccccc3)c2n1	Pf growth 96h inconclusive, Pf growth 48h 15µM
c1ccc(-c2cn3nc4c(nc3n2)CCCC4)cc1	none (no result: Pf growth 48h)
Cc1ccc(NC(=O)/C(C#N)=C/c2ccc(C)s2)c(C)c1	CHX counter 40 (no result: Pf growth 48h)
CCc1ccc(NC2=NCC(=O)N2Cc2ccc3c(c2)OCO3)cc1	Pf growth 96h 9.3µM
C=C1[C@@H](C)C2[C@H](Cc3ccccc3)NC(=O)[C@]23OC(=O)CC[C@H](O)CCC[C@H](C)C/C=C/[C@H]3[C@@H]1O (some centres undefined)	Pf growth 96h 0.37µM, Pf growth 48h 0.928µM (no result: AMA1 RON2 block)
Cc1cc(C)c2c(N)c(C(=O)N/N=C/c3cccs3)sc2n1	Shiga toxin inh 91.9, CHX counter 53.5
CC(=O)Nc1nnc(COc2ccccc2)s1	Shiga toxin inh 55, CHX counter 21
COc1ccc(NC(=O)c2ccccn2)cc1OC	Shiga toxin inh 90, CHX counter 61
CC(=O)Nc1ccc(NC(=O)CSc2nnc(NC(=O)c3cccc(F)c3)s2)cc1	none
CSc1ccc(/C=N/Nc2nc(C)cc(C)n2)cc1	Shiga toxin inh 33, CHX counter 42
O=C(OCCN1CCCCC1)c1cccc(F)c1	Pf growth 96h 5.9µM
O=C(NC(=S)Nc1ccc(CN2CCOCC2)cc1)c1ccco1	Shiga toxin inh 33.6, CHX counter 30.9
Cc1cc(=O)[nH]c(N/N=C/c2cc(C)n(-c3ccccc3)c2C)n1	Shiga toxin inh 95.0, Pf growth 96h inconclusive, Pf growth 48h inconclusive, CHX counter 33.9
O=C(c1ccco1)N1CCN(CCOc2ccc(F)cc2)CC1	none
CCOC(=O)C1(C#N)Cc2ccccc2C1	none (no result: SARS PLP yeast, Shiga toxin inh, Pf growth 96h, Pf growth 48h, CHX counter)
COc1ccc(Cc2noc(CN3CCN(Cc4cccc(Cl)c4)CC3)n2)cc1OC	Pf growth 96h 8.3µM, Pf growth 48h inconclusive
COc1cc(NC(=O)c2ccc(Cl)cc2)c(OC)cc1Cl	none (no result: Pf growth 48h)
COC1CC(NC(C)=O)C(OC(=O)c2ccccc2)C(CBr)O1 (centres undefined)	none (no result: SARS PLP yeast, Shiga toxin inh, Pf growth 96h, Pf growth 48h, CHX counter)
c1ccc(-n2cnc3cc(NCc4ccco4)ccc32)cc1	Shiga toxin inh 63, CHX counter 35
CN1CCN(S(=O)(=O)c2ccc([N+](=O)[O-])cc2)CC1	Pf growth 96h inconclusive
Cc1cccc(NC(=O)c2ccc(OCC3CCCO3)cc2)c1C (centres undefined)	Shiga toxin inh 45, CHX counter 30
CC(C)Sc1nnc(NC(=O)c2ccc3c(c2)OCO3)s1	Shiga toxin inh 56, CHX counter 24
O=C(CN1CCOCC1)Nc1nc2ccc(Cl)cc2s1	CHX counter 21.6
COc1ccc(OC)c(NC(=O)CCCCCn2nnc3ccccc3c2=O)c1	none
C=C(C)C1CC=C(C)/C(=N\NC(=O)CNc2cccc3ccccc23)C1 (centres undefined)	SARS PLP yeast inconclusive, Pf growth 96h inconclusive
Nc1c(C(=O)NCCN2CCOCC2)c2nc3ccccc3nc2n1-c1ccccc1	Pf growth 48h 9.3µM (no result: Pf growth 96h)
Cc1cc(C(=O)N2CCCC(N3CCN(c4cccc(Cl)c4)CC3)C2)nn1C (centres undefined)	CHX counter 18.9
Cc1cccnc1C(NC(=O)C1CCN(CCCc2ccccc2)CC1)c1ccc(F)cc1 (centres undefined)	none (no result: SARS PLP yeast, Shiga toxin inh, Pf growth 96h, Pf growth 48h, CHX counter)

High-throughput results as filed in PubChem BioAssay.
